Experimental data: PubChem BioAssay (EPA / NIEHS)
Activity calls are given as the source filed them. The calls were made as follows: active = hit-call score of the fitted dose curve at least 0.9, where 1 is the maximum; inactive = score below 0.9.

read-out: flavin-containing dimethylaniline monooxygenases 3 (FMO3), FMO3 (gene 2328); experiment: LTEA_HepaRG_FMO3: Life Technologies and Expression Analysis (LTEA) Assay for flavin-containing dimethylaniline monooxygenases 3 (FMO3) using HepaRG (AID 2283453); conditions: mRNA level, 48 h; actives raise or lower the signal;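 as to AC50: FMO3 transcript by TaqMan qRT-PCR normalized to ACTB GAPDH and POLR2A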
Method: LTEA_HepaRG is a cell based, multiplexed-readout assay that uses HepaRG, a human liver cell line, with measurements taken at 48 hours after chemical dosing on a 96-well plate.LTEA_HepaRG_FMO3 is one of 102 assay component(s) measured in the LTEA HepaRG cell culture assay. It is a marker of NR mediated metabolism.Data from the assay component LTEA_HepaRG_FMO3 was analyzed into 1 endpoint. This assay endpoint, LTEA_HepaRG_FMO3, was analyzed with bidirectional fitting relative to DMSO as the negative control and baseline of activity. Using a type of inducible reporter, measures of mRNA induction for gain or loss-of-signal activity can be used to understand regulation of transcription factor activity. To generalize the intended target to other relatable targets, this assay endpoint is annotated to the oxidoreductase intended target family, where the subfamily is […].
A total of 1060 chemcials from the ToxCast library were tested in eight-point concentration-response experiments. Cell culture and cytotoxicity assays were conducted at Thermo Fisher Scientific's Custom Services facility (Madison, WI). A single lot of human HepaRG cells (Thermo Fisher Scientific, Frederick, MD) was used for the cell culture experiments. 96-well format collagen type I coated plates of human HepaRG cells were prepared using established methods. Briefly, cryopreserved HepaRG cells were thawed, plated at a density of approximately 100,000 cells/well in HepaRG Thaw, Plate, and General Purpose media (HPRG770, Thermo Fisher Scientific), and incubated for 48 hours. 0.5% DMSO was selected as vehicle control to balance the requisite need of DMSO in HepaRG cultures to maintain differentiation (for example, baseline metabolism, proportions of hepatocytes vs. cholangiocytes), while enabling further hepatic receptor pathway activation (for example, PXR and CAR) in response to chemical exposure. 48 hours after plating, the culture medium was replaced with HepaRG Serum-Free Incudtion Media. Cells were exposed to each test chemical in duplicate and maintained in CO2 incubators for another 48 hours. Chemical plates were thawed to room temperature and 200x concentrations of treatment groups were prepared. 8-point conentration-reponse curves were made with the highest exposure at 100 uM, followed by half-log dilutions, all in 0.5% DMSO. Each test plate contained variouse controls, induction positive controls (1mM phenobarbital), cytotoxicity positive controls ([…] aflatoxin B1), vehicle controls (0.5% DMSO), and total lysis controls (0.5% DMSO). Cell morphology images were taken using an Essen IncuCyte FLR automated microscope, with six 96-well plates imaged in about 24 minutes. Images were captured and exported and JPEG files. Spent culture media was transfered to black-well plates for the LDH assay, and remaining media was sorted at -80 C for later use. Cells were treated with RLT buffer and frozen until shipped for gene expression analysis. Total RNA was isolated from the cell suspension in 75 uL of Buffer RLT (Qiagen, Germantown, MD 20874) by Quintiles/Expression Analysis (Durham, NC) using a custom isolation procedure. Total RNA from each plate well was transferred to a preamplification plate. Fluidigm's 96.96 Dynamic ArrayTM (Fluidigm, Amsterdam, the Netherlands) technology was used for gene expression analyses by quantitative reverse transcription polymerase chain reaction (qRT-PCR, performed by Quintiles/Expression Analysis, Durham, NC)89. Standard TaqManTM Assays (Applied Biosystems/ThermoFisher Scientific, Foster City, CA) were used to assess the expression of 93 genes selected based on their selectivity and sensitivity to important hepatic receptors known to be modulated by environmental chemicals; importance in human hepatocyte functionality; and hepatotoxicity. […]

Question: With N#Cc1cccnc1 as the compound, how does the outcome read?
Answer: The outcome was “inactive”.

Question: For CCCCCCCCCCCCc1cccc(S(=O)(=O)O)c1, which outcome is on record?
Answer: The outcome was “inactive”.

Question: CC(C)(C)c1ccccc1O was tested. Which outcome did it give?
Answer: The outcome was “inactive”.

Question: With CN(C)C(=S)S as the compound, how does the outcome read?
Answer: The outcome was “inactive”.

Question: Oc1c(Cl)cc(Cl)cc1Cl was tested. Which outcome did it give?
Answer: Its outcome is “inactive”.

Question: Clc1cccc(Cl)c1Cl was tested. Which outcome did it give?
Answer: Its outcome is “inactive”.

Question: Which AC50 does the source give for O=C(O)C1(c2ccc3c(c2)OC[C@H](Cc2ccc(-c4ccccc4)cc2)[C@H]3O)CCCC1 here?
Answer: Its AC50 is 81.8 µM (active).

Question: With OCCN(CCO)CCO as the compound, how does the outcome read?
Answer: Its outcome is “inactive”.

Question: For Clc1cccc(Cl)c1, which outcome is on record?
Answer: Its outcome is “inactive”.

Question: For CC(C)O.CC(C)O.OCCN(CCO)CCO.OCCN(CCO)CCO.[Ti], which outcome is on record?
Answer: Its outcome is “inactive”.

Question: Oc1cc(Cl)c(Cl)cc1Cl was tested. Which outcome did it give?
Answer: The outcome was “inactive”.

Question: Which outcome does the source give for Cc1cc(C)cc(C)c1 here?
Answer: Its outcome is “inactive”.

Question: For COc1ccccc1N, which outcome is on record?
Answer: Its outcome is “inactive”.

Question: For O=C(N[C@H]1CN2CCC1CC2)c1ccc2c(c1)OCCO2, which outcome is on record?
Answer: The outcome was “inactive”.
